# Compound activity deposited in PubChem BioAssay by several laboratories.
# SMARCA2 activ: SMARCA2 (BRM) function activators, primary screen, cell-based, luminescence, high throughput. MG213 cells, MMTV-luciferase reporter, dexamethasone, overnight. activation, % at 9.1 µM. 1% of 370,000 active. AID 652017, 2013; in the data active = activation above about 7.8%;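 note: 0% = vehicle wells and 100% = reference activator wells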
# M18AAP inhibitor: PfM18AAP inhibitors, malaria aminopeptidase, primary screen, biochemical, QFRET, recombinant enzyme. M18 aspartyl aminopeptidase (Plasmodium falciparum 3D7). H-Glu-NHMec fluorogenic cleavage. inhibition, % at 7.35 µM. 1.2% of 290,000 active. AID 1822, 2009;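 active = inhibition above the campaign mean inhibition over all tested compounds plus 3 SD, cut at about 28% in these data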;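 note: 0% = plate median of test compound wells and 100% = 2 mM ZnCl2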
# GASC-1 inh: inhibitors of GASC-1 histone demethylase, primary screen, biochemical, fluorescence, DELFIA europium. Lysine-specific demethylase 4C (Homo sapiens), Q9H3R0. inhibition, % at 2.35 µM. GST-JMJD2C(1-420) H3K9me3 demethylation. 0.069% of 330,000 active;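 active = more than half of a compound's replicate wells show inhibition beyond 50%, single wells judged on their own value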;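 note: signal counts dimethyl H3K9 product captured on neutravidin plate; 0% = median of DMSO wells and 100% = 0.3 times that DMSO median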
# Target sequence (Q9H3R0 1-420 limits assumed): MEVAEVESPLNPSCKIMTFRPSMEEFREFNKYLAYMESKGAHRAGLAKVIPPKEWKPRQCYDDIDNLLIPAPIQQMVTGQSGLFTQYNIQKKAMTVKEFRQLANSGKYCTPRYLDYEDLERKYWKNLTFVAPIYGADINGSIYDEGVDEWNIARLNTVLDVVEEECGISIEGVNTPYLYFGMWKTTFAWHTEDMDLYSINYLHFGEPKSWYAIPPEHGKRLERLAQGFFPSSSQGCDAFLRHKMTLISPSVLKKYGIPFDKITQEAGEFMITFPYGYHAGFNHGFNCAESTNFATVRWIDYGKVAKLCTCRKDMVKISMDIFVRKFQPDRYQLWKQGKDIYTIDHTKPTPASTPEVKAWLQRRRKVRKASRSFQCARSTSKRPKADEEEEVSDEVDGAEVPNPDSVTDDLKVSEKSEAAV
# beta cell repl: inducers of MIN6 beta-cell proliferation, primary screen, ATP luminescence, uHTS; MIN6 cells proliferation, ATPlite luminescence, 48 h; cells starved in 0.2% serum; 100% = growth in 10% serum; proliferation, % at 10 µM; 0.29% of 330,000 active; AID 2380, 2010;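 active = compounds whose signal lies at least 3.5 SD above the mean of all wells on their plate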;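 note: 0% = DMSO-treated cells in low-serum medium and 100% = 10% serum control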
# ALR inh: inhibitors of human ALR sulfhydryl oxidase, primary screen, biochemical, H2O2 detection, HRP-luminol luminescence, single point; FAD-linked sulfhydryl oxidase ALR (Homo sapiens), P55789; purified ALR, DTT oxidation; inhibition, % (concentration not given with the values); 3.8% of 290,000 active; AID 485317, 2010;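 active = mean replicate inhibition above about 79%, with every replicate also reaching it, limit read from the data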
# Target sequence (P55789 whole entry, looked up): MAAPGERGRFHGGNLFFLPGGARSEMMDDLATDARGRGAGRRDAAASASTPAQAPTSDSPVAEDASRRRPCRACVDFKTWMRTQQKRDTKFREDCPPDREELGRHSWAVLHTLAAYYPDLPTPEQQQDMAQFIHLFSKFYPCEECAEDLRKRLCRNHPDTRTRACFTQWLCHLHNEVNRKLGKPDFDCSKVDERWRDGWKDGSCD
# Granule exo inh: LAMP-1 surface exposure blockers, TALL-104 cells – cell-based, flow cytometry, MLPCN library, primary screen. inhibition, % at 10 µM. AID 651702, 2012. TALL-104 LAMP-1 surface exposure; cells stimulated with thapsigargin and PMA. 0.66% of 360,000 active;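 active = inhibition above about 55%, limit read from the data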
# An asterisk follows results filed as active; ? = inconclusive; nt = no result given. Sampled rows, rich in hits. Any-hit rate of the full collection: about 5.4%.
SMILES,SMARCA2 activ,M18AAP inhibitor,GASC-1 inh,beta cell repl,ALR inh,Granule exo inh
CC1(C(=O)Nc2ccccc2)CCN1C(=O)CCc1ccc(Cl)cc1Cl (configuration not stated),-1.7,nt,nt,nt,nt,6.4
COc1ccc(CN2C3=N[C@H](c4ccccc4)CC(=O)N3/C(=C\c3ccccc3)C2c2ccco2)c(OC)c1 (some centres not stated),-1.5,nt,nt,nt,nt,nt
Cc1cc(C)nc(NN2C(=O)/C(=C/c3ccc(O)cc3)SC2=S)n1,nt,30.1*,-0.3,-2.9,99.3*,6.3
C=CC(=O)N1C/C(=C/c2ccc(F)cc2)C(=O)/C(=C\c2ccc(F)cc2)C1,-10.8,nt,nt,nt,nt,93.9*
O=[N+]([O-])c1ccccc1N/N=C\c1ccccc1Cl,2.9,-6.3,33.8,-5.0,-1.1,1.2
Cc1c(Cc2ccccc2)c(=O)oc2cc(OCC(=O)N3CCC(C(=O)O)CC3)ccc12,0.6,6.7,-46.4,2.5,93.4*,-1.1
Cc1nnc2sc(SCc3ccccc3Cl)nn2c1=O,1.3,3.2,-8.7,-0.9,95.7*,-2.4
COc1ccc(NC2CC(=O)N(c3ccccc3)C2=O)cc1 (configuration not stated),1.2,1.4,-0.8,-1.6,nt,2.0
COc1ccccc1C(=O)CSc1nccn1C,4.8,-0.2,-3.2,0.0,nt,0.9
COc1ccc(NC(=O)C/C(C)=N/NC(=O)C(=O)Nc2cccc(Cl)c2C)c(OC)c1,-0.4,-1.0,5.2,-1.3,4.7,-1.1
COc1ccc(CNC(=O)c2ccc3c(c2)N(C)CCS3)cc1,0.2,14.7,8.0,1.4,95.9*,-5.4
COCCN(CCOC)C(=O)[C@H](CCc1ccccc1)NC(=O)[C@H]1O[C@@H](n2cnc3c(N)ncnc32)[C@H](O)[C@@H]1O,1.7,nt,nt,nt,nt,nt
Cc1nn(Cc2ccc(C(=O)NN)cc2)c(C)c1Cl,1.7,1.8,2.1,-3.1,nt,-3.4
COc1ccc(S(=O)(=O)N2CCCc3nc(-c4ccc(Br)cc4)ccc32)cc1,-3.6,nt,nt,nt,nt,nt
CN1CCN(C(=O)c2ccc(Cn3cc(Cl)cn3)o2)CC1,7.9*,-12.9,-23.7,0.6,-3.0,-3.6
C=CCN1C[C@H](COC(=O)c2ccc(C)c(C)c2)Oc2cccc(F)c2S1(=O)=O,-6.2,nt,nt,nt,nt,nt
CC(=O)O[C@@H]1CCC[C@@]2(C(=O)N(Cc3ccccc3)c3ccc(-c4c(C)noc4C)cc32)[C@H]1NC(=O)CCc1ccccc1,-3.6,nt,nt,nt,nt,nt
O=C1SC(SCc2ccccc2)=N/C1=C\c1ccc(C(=O)O)cc1,-1.9,4.2,-5.8,-0.2,36.0,-1.5
CC(=O)/C(=N/Nc1ccccc1)N1CCOCC1,0.1,3.7,-11.5,-1.6,99.0*,-5.7
O=c1ccn(C2CC(O)C(COC(c3ccccc3)(c3ccccc3)c3ccccc3)O2)c(=O)[nH]1 (configuration not stated),-4.2,nt,nt,nt,nt,nt
Cc1nnc(N/N=C/c2c[nH]c3ccccc23)[nH]c1=O,-0.9,29.4*,8.8,2.3,68.2,1.1
Cc1cc(Nc2ccccc2)n(-c2ccc(C(=O)O)cc2)n1,-3.0,-14.8,nt,-0.8,98.6*,-4.5
COc1ccc(CNC(=O)CSc2nnnn2Cc2ccccc2)cc1,-0.5,-1.7,51.7*,0.8,-3.9,0.4
Oc1ccc(/C=N/NC(=S)NC2CC3CCC2C3)cc1 (configuration not stated),3.6,-2.2,4.2,-3.6,98.7*,6.6
C=CCNC(=O)/C(C#N)=C/c1c(C)nn(-c2ccccc2)c1Cl,0.2,4.8,-4.5,-2.8,96.2*,-0.8
SMILES,SMARCA2 activ,M18AAP inhibitor,GASC-1 inh,beta cell repl,ALR inh,Granule exo inh
CCN1C(=O)/C(=C/C=C2/Sc3ccc4ccccc4c3N2CCO)SC1=S,3.1,50.2*,-8.1,-1.5,-2.4,4.5
C=CC(=O)NC1CCCCN(CCC)C1=O (configuration not stated),1.9,nt,nt,nt,nt,nt
COc1ccc(Br)cc1CNc1ccc2[nH]c(=O)[nH]c2c1,-2.1,-48.9,-3.7,1.3,98.8*,-6.5
COc1cc2c(cc1OC)C(c1ccc(N(C)C)cc1)CC(=O)N2 (configuration not stated),-1.5,5.9,0.2,-0.1,37.5,2.5
O=C(N/N=C\c1ccc(-c2ccccc2[N+](=O)[O-])o1)C1COc2ccccc2O1 (configuration not stated),-3.8,9.0,-35.2,0.0,75.4*,-5.4
COCCNC(=O)c1ccc(CSc2nc3ccccc3s2)cc1,-0.7,6.7,?,-1.8,99.0*,2.9
COc1cc(/C=N/NC(=O)c2cccc(NC(=O)c3ccccc3Cl)c2)ccc1O,1.4,3.6,-17.2,1.0,87.7*,4.6
COc1ccc(Nc2cc(C)c3ccc(O)cc3n2)cc1,4.5,-6.3,-4.1,-3.6,98.7*,3.2
COc1ccc(-c2nc(-c3cccs3)c(-c3cccs3)[nH]2)cc1O,-0.5,-2.3,-0.2,-4.1,99.4*,-2.8
N[C@H](C(=O)N[C@@H](Cc1ccccc1)C(=O)N1CCC2CCN(S(=O)(=O)c3ccccc3)CC21)c1ccccc1 (some centres not stated),2.3,nt,nt,nt,nt,nt
COC(=O)c1ccccc1NC(=S)NC(=O)c1ccc2c(c1)OCO2,0.8,0.4,6.9,-1.4,98.1*,-0.7
O=C(CSS(=O)(=O)O)N1CCN(C(=O)c2ccoc2)CC1,0.1,-6.0,13.2,0.8,98.2*,-5.9
O=C(Nc1ccccc1)OC1CC2CC1[C@H]1CCCCN1[C@H]2Cc1ccccc1 (some centres not stated),-2.1,nt,nt,nt,nt,nt
O=C1NC(=O)C(=Cc2ccc(Cl)c(Cl)c2)S1,2.3,nt,nt,nt,nt,-3.3
Nc1ccc2nc(-c3cccnc3)[nH]c2c1,6.0,5.5,-2.2,-2.5,99.7*,-3.6
COC(=O)[C@]12C[C@H](CC(=O)N3CCOCC3)C(=O)N(CCC3=CCCCC3)C1=C[C@H](C(C)C)O[C@@H]2C1CC1,-4.0,nt,nt,nt,nt,nt
CC(=O)CC(=O)Nc1ccc(Nc2ccccc2)cc1,-1.5,2.4,6.9,-2.3,99.3*,-2.2
Nc1ccc(S(=O)(=O)c2ccc(N)c(N)c2)cc1,-1.7,5.3,23.3,0.9,88.5*,0.2
CC(C)C[C@@H]1COc2cccc(N3CCCC3)c2S(=O)(=O)N1C,-0.8,nt,nt,nt,nt,nt
Cc1occc1C(=O)N1CCCC(Nc2ccc(F)c(F)c2)C1 (configuration not stated),-0.1,5.2,0.8,-2.3,50.4,1.2
Nc1c(NCc2ccccc2)c2ccccc2oc1=O,-0.1,29.7*,3.6,-0.6,3.7,17.3
Cc1ccc(C2=[N+]([O-])C(C)(C)N(O)C2(C)C)cc1,-4.0,-1.3,3.2,-0.7,13.1,-6.0
COC(=O)[C@H](CC(C)C)N(CCc1cn(Cc2ccc(C)cc2)nn1)S(=O)(=O)c1ccccc1Br,-2.5,nt,nt,nt,nt,nt
